# Experimental data taken from PubChem BioAssay AID624396 (The Scripps Research Institute Molecular Screening Center, 2012).
# Active and inactive are the calls of the source.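 How the source made its calls: active means over 15% of cells apoptotic at 25 µM, or half-maximal dose of 10 µM or lower; inactive means the rest.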
# System: BCL2 1863
# Assay: apoptosis induction in cancer cell lines, late-stage follow-up, mechanism study for MCL1-BIM inhibitor project, imaging, DAPI staining, cell line panel, probe (AID 624396)
# Settings: DAPI nuclear morphology, at 25 µM, active compounds read high
compound,measurement,value
CCN1CCN(C(c2ccc(C(F)(F)F)cc2)c2ccc3cccnc3c2O)CC1 (stereo unspecified),apoptosis,21% (active)
